# Laboratory results taken from ChEMBL document CHEMBL1157539, “Thousands of chemical starting points for antimalarial lead identification” (Nature, 2010).
# Assays:
# Format in all cases: functional
# Plasmodium falciparum [1] = assay: GSK_TCMDC: Inhibition of Plasmodium falciparum 3D7 in whole red blood cells, using parasite LDH activity as an index of growth. Test compounds present at 2uM
# Plasmodium falciparum [2] = assay: GSK_TCMDC: Inhibition of Plasmodium falciparum Dd2 in whole red blood cells, using parasite LDH activity as an index of growth. Test compounds present at 2uM
# HepG2 = assay: GSK_TCMDC: Percent inhibition of human HepG2 cell line. Test compounds present at 10uM.
SMILES,Inhibition (Plasmodium falciparum [1]),Inhibition (Plasmodium falciparum [2]),Inhibition (HepG2)
CN(C)c1ccc(NC(=O)Nc2ccnc3ccc(Br)cc23)cc1.Cl,91%,21%,0%
Cl.Nc1cc(C(F)(F)F)ccc1Cl,97%,0%,8%
CC(=O)Nc1ccc(Nc2ncc([N+](=O)[O-])c(Nc3ccccc3C(N)=O)n2)cc1.Cl,98%,97%,42%
O=C(Nc1ccc(N2CCC(Nc3ccccn3)CC2)cc1)c1cnc(Cl)c(Cl)c1.O=C(O)C(F)(F)F,83%,1%,46%
Cc1nc(N)nc(N)c1OCCCOc1cccc(Cl)c1Cl.Cl,93%,95%,59%
Br.C/C=C/C=C/C1=NCCc2cc(OCCC)ccc21,87%,40%,0%
Cc1sc2nc(CSc3ccccc3)nc(N3CCN(CC(=O)N4CCCC4)CC3)c2c1C,91%,69%,19%
CCCC(CCC)n1ccc2c3c(N)nc(N)nc3ccc21.Cl,98%,97%,66%
COc1cccc(OC2CCN(C(=O)c3cc(C(C)(C)C)nn3Cc3ccccc3)CC2)c1,100%,98%,3%
c1ccc(Oc2ccc(Nc3ccnc4cc(-c5ccc(CN6CCOCC6)o5)ccc34)cc2)nc1,92%,73%,5%
O=C(COc1ccccc1)N(Cc1ccc(-c2ccc(CNC3Cc4ccccc4C3)cc2)cc1)C1CCNCC1.O=C(O)C(F)(F)F,100%,8%,26%
FC(F)(F)c1ccc2[nH]c(-c3ccc(-c4ccc(CNCc5cnn(-c6ccccc6)n5)cc4)cc3)nc2c1.O=C(O)C(F)(F)F,100%,76%,35%
COc1ccc2c(NN=Cc3ccc(N(C)C)cc3)ccnc2c1,100%,100%,12%
COc1nc2c(CCN3CC[C@H](NCc4cc(C#N)c5c(c4)CCO5)[C@H](O)C3)ccnc2cc1F,99%,71%,31%
O=C1COc2ccc3ccccc3c21,99%,3%,0%
CCC[C@@H]([C@@H](CC1CCCCC1)C(=O)N[C@@H](CCCCNS(C)(=O)=O)C(=O)Nc1nccs1)N(O)C=O,100%,74%,0%
O=C(O)C(F)(F)F.O=c1ccc2ccc(F)c3c2n1CC3CN1CCC(NCc2cccc(-c3cccs3)c2)CC1 (centres undefined),100%,75%,17%
CCC(C)CN1CCN(c2ccc(NC(=O)c3cccs3)cc2)C(C)C1.O=C(O)C(F)(F)F (centres undefined),95%,95%,0%
O=C(Nc1cccc(OCCN2CCCC2)c1)Nc1ccc(Cl)c(Cl)c1.O=C(O)C(F)(F)F,98%,22%,3%
O=C(/C=C/c1ccc(Cl)c(Cl)c1)NCCCCN1CCCN(C(=O)Nc2ccc(F)c(Cl)c2)CC1,87%,2%,69%
Cc1cc(O)c2c(c1)OC(C)(C)C=C2C1=CCN(Cc2ccccc2)CC1,96%,1%,0%

SMILES,Inhibition (Plasmodium falciparum [1]),Inhibition (Plasmodium falciparum [2]),Inhibition (HepG2)
Cc1nnsc1C(=O)Nc1ccc(-c2ccc(-c3nc4cccc(C)c4[nH]3)s2)cc1,100%,61%,63%
O=C(/C=C/c1ccc(Cl)c(Cl)c1)NCCCCCN1CC[C@H](NC(=O)c2sc3ccccc3c2Cl)C1,97%,3%,26%
CN1CCC(NCc2ccc(-c3cnc(NCc4ccccc4)nc3)cc2)CC1.O=C(O)C(F)(F)F,91%,64%,23%
CCc1ccc(-n2cc(C(=O)c3cc(Br)ccc3O)cc(C#N)c2=O)cc1,97%,30%,9%
CC(C)COc1ccc(Cl)cc1Cc1ccc(-c2nc3cnc4ccccc4c3[nH]2)o1,87%,26%,21%
COc1ccc(CNC2CCN(C)CC2)cc1-c1ccc(S(=O)(=O)NC2CCC2)cc1.O=C(O)C(F)(F)F,98%,76%,58%
C=Cc1sc(CNCCCNc2cc(=O)c3ccccc3[nH]2)c(C)c1Br,94%,35%,0%
OCCN1CCN(C(=S)Nc2ccccc2)CC1,97%,7%,6%
OCc1ccc(-c2cncc(Nc3ccc(F)c(Cl)c3)c2)cc1,92%,99%,2%
OC(CN1c2ccccc2Sc2ccccc21)CN(C1CCCCC1)C1CCCCC1 (centres undefined),99%,96%,46%
Cl.O=S(=O)(Nc1cc2c(cc1O)CCN(C1CCC1)CC2)c1ccc(Oc2ccc(F)cc2)cc1,99%,52%,20%
Cc1cc(F)ccc1-c1nc(N(C)CCN(C)C(=O)N(C)c2ccccc2)nc2c1ccc(=O)n2-c1c(F)cccc1F.O=C(O)C(F)(F)F,87%,77%,0%
Cc1cc(Nc2ccc3ccccc3c2)n2ncnc2n1,96%,95%,11%
O=C(O)C(F)(F)F.c1cc(CNCC2CCCO2)cc(-c2csc(-c3nc4ccccc4[nH]3)c2)c1 (centres undefined),91%,6%,5%
Cc1cc(N[C@@H](Cc2ccccc2)C(=O)NCCOc2ccccc2)nc(NCC2CCCCC2)n1.O=C(O)C(F)(F)F,100%,75%,30%
CC(C)(C)c1ccc(CN2CCC(NC(=O)c3ccc(-c4ccccc4Cl)s3)CC2)cc1.O=C(O)C(F)(F)F,84%,29%,36%
COc1cc(-c2cnc(N)c(-c3nc4ccccc4[nH]3)c2)cc(OC)c1OC.Cl,100%,57%,59%
CCOc1ccc2[nH]c(C)cc(=NN=Cc3cccc(C)n3)c2c1,99%,73%,6%
CN1CCCc2ccc(NC(=O)Nc3ccc(Cl)c(Cl)c3)cc2C1,89%,22%,0%
COc1cc2nc(N3CCC(CNC(=O)c4cccc5cc[nH]c45)CC3)nc(N)c2cc1OC,98%,24%,33%
COc1ccc2nccc(NC(=O)OC3CCC(NCc4ccc5c(n4)NC(=O)CS5)CC3)c2c1 (centres undefined),98%,39%,9%

SMILES,Inhibition (Plasmodium falciparum [1]),Inhibition (Plasmodium falciparum [2]),Inhibition (HepG2)
O=c1sn(-c2csc3ccccc23)c2ccccc12,94%,54%,14%
Cc1noc(C)c1-c1ccc2c(Nc3ccccc3C(C)(C)C)c(C(=O)NCc3ccccc3)cnc2c1.Cl,99%,89%,20%
Cc1[nH]c(C)c(-c2ccc(OCc3cc(F)cc(F)c3)nc2)c(=O)c1Br,98%,97%,37%
O=C(c1cc(-c2cccs2)n[nH]1)N1CCN(S(=O)(=O)c2ccc(Br)cc2)CC1,93%,95%,0%
O=C(Nc1cccc(N2CCC(NCc3cccnc3)CC2)c1)c1cccc(C(F)(F)F)c1,98%,2%,26%
CCN(CC)C(=O)c1cnc(-c2ccccc2)nc1Oc1cccc(Cl)c1,92%,40%,0%
O=C(Nc1ccccc1Cc1ccccc1)c1ccccc1C(F)(F)F,99%,85%,0%
Cc1cc(-c2cccc3c(C(=O)N4CCc5cc6nccc(N7CCN8CCC[C@H]8C7)c6cc54)cccc23)cc(C)n1.Cl,97%,76%,13%
CC(C)(NCc1ncc[nH]1)c1nc(-c2ccc(Cl)c(O)c2)c(-c2ccncc2)[nH]1.Cl,95%,97%,42%
O=C(Nc1cccc(-c2ccc(CN3CCNCC3)cc2)c1)c1cccc(Cl)c1.O=C(O)C(F)(F)F,92%,4%,30%
CCn1cnc2c(Nc3cccc([N+](=O)[O-])c3)nc(N3CCC(N4CCCCC4)CC3)nc21,98%,35%,31%
CCOC(=O)NC1=NC(C)(C)N(OCCCOc2cc(Cl)c(Cl)cc2Cl)C(NC(=O)OCC)=N1,91%,97%,63%
N#Cc1cccc(C(=O)Nc2cccc(-c3cccc(CN4CCNCC4)c3)c2)c1.O=C(O)C(F)(F)F,89%,10%,37%
CCCCCCN1CCC(NCc2cccc(C(F)(F)F)c2)CC1.O=C(O)C(F)(F)F,100%,82%,18%
N#Cc1cccc(NC(=O)Nc2ccc(-c3csc(-c4nc5ccccc5[nH]4)c3)cc2)c1,100%,97%,63%
Cc1cccc2nc(-c3ccc(-c4ccc(CNCc5ccccc5)cc4)s3)[nH]c12.O=C(O)C(F)(F)F,100%,87%,22%
Cc1noc(C)c1-c1ccc2c(Nc3ccccc3C(C)(C)C)c(C(=O)NCc3ccc4c(c3)OCO4)cnc2c1.Cl,96%,88%,37%
N#Cc1ccc(CN2CCC(Oc3ccc(NC(=O)c4cccs4)cc3)CC2)cc1.O=C(O)C(F)(F)F,83%,82%,10%
CCNc1cc(C(=O)N[C@@H](Cc2ccccc2)[C@H](O)CNCCCc2ccc(OC)cc2)cc(N2CCCC2=O)c1.O=C(O)C(F)(F)F,99%,96%,4%
CCN(CCCN1CCCCC1)c1cc(C)nc(Nc2ccc(Cl)c(C(F)(F)F)c2)n1.O=C(O)C(F)(F)F,96%,55%,43%
CN1CCC(C(=O)N(Cc2ccc(-c3ccc(CNCCc4ccc(S(C)(=O)=O)cc4)cn3)cc2)C2Cc3ccccc3C2)CC1.O=C(O)C(F)(F)F,98%,49%,21%
